# Measurements taken from PubChem BioAssay (Tox21).
# Records with an inconclusive call do not appear. Active and inactive are the calls of the source. The call rests on the fitted dose curve; in most records, active means well fitted cell-killing curve with a large enough effect in the repeat runs; inconclusive means weak or mixed curves, or effect the other way; inactive means no such curve, though single readings can be large or run the other way.
# Assay: qHTS assay for identifying genotoxic compounds that show differential cytotoxicity against isogenic chicken DT40 cell lines with known DNA damage response pathways - Rev3 mutant cell line (AID 743014); further: nearly all actives have a fitted effect of over 55% in size
# Settings: chicken DT40 Rev3-/- viability, CellTiter-Glo, 40 h; series mostly up to 68.4 µM; activity, negative = cytotoxicity: at the top concentration
# On the % scale 0 is the no-effect control and ±100 the full control effect; potency means the concentration at half of the fitted maximal effect.
SMILES,"activity, negative = cytotoxicity",Potency
FC(F)(F)C(F)(F)C(F)(F)C(F)(F)C(F)(F)C(F)(F)F,6.97% (inactive),
O=C1/C(=C\c2cccs2)CCC/C1=C\c1cccs1,,26.6 µM (active)
C/C=C1\NC(=O)[C@H]2CSSCC/C=C/[C@H](CC(=O)N[C@H](C(C)C)C(=O)N2)OC(=O)C(C(C)C)NC1=O (stereo not given in full),,0.0012 µM (active)
CCCCCCCCCCCCCCCCCCCCCCO,-3.25% (inactive),
OCCO[C@@H]1[C@@H](O)[C@H](O)[C@@H](CO)O[C@@H]1O,0.841% (inactive),
CCC[C@@]1(CCc2ccccc2)CC(O)=C([C@H](CC)c2cccc(NS(=O)(=O)c3ccc(C(F)(F)F)cn3)c2)C(=O)O1,-4.26% (inactive),
CCCCCCCCCCCCCCCCCC(=O)[O][Al],0.12% (inactive),
CCN(CC)c1ccc(C(=C2C=CC(=[N+](CC)CC)C=C2)c2ccccc2)cc1,,0.106 µM (active)
C[C@H]1C[C@H]2[C@@H]3CCC4=CC(=O)C=C[C@]4(C)[C@@]3(F)[C@@H](O)C[C@]2(C)[C@@]1(O)C(=O)CCl,,26.6 µM (active)
c1ccc2c(c1)Sc1ccccc1N2CCN1CCCC1,,8.41 µM (active)
CCCCC(F)(F)[C@@]1(O)CC[C@H]2[C@@H](CC(=O)[C@@H]2CCCCCCC(=O)O)O1,-3.59% (inactive),
CO/N=C(\C(=O)N[C@@H]1C(=O)N2C(C(=O)O)=C(CSc3nnnn3C)CS[C@H]12)c1csc(N)n1,0.988% (inactive),
CS(=O)(=O)Nc1cc2occ(NC=O)c(=O)c2cc1Oc1ccccc1,6.04% (inactive),
Nc1ncnc(Nc2ccc(Cl)cc2)n1,-9.12% (inactive),
Cc1c(N)nc(C(CC(N)=O)NCC(N)C(N)=O)nc1C(=O)NC(C(=O)NC(C)C(O)C(C)C(=O)NC(C(=O)NCCc1nc(-c2nc(C(=O)NCCCN[C@@H](C)c3ccccc3)cs2)cs1)C(C)O)C(O[C@@H]1O[C@@H](CO)[C@@H](O)[C@H](O)[C@@H]1O[C@H]1O[C@H](CO)[C@@H](O)[C@H](OC(N)=O)[C@@H]1O)c1cnc[nH]1 (stereo not given in full),,0.944 µM (active)
